Experimental data published in PubChem BioAssay.
The source made the active and inactive calls.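 The calls were made as follows, unless noted: active = normalized viability below 100% at a tested concentration; inactive = the rest.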

Columns and labels:
[1] = ovarian cancer cell viability with rucaparib, profiling panel, oncology-focused library, rucaparib conditional (AID 1508598); details: patient-derived ovarian cancer cells, CellTiter-Glo viability, 144 h, stronger effect = lower value
[2] = circadian clock period modulators, cell-based, LOPAC library, luminescence reporter (AID 2774; call rule not given here;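 also: values are relative to mean of DMSO wells on each plate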); details: circadian reporter cells, at 7 µM, actives lie on both sides
[3] = inhibitors of Cryptococcus chitosan production, flow cytometry, Cibacron Brilliant Red staining (AID 1347148; call rule not given here;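 also: compound exposure lasted three days at 37 degrees C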); details: Cryptococcus neoformans chitosan, stronger effect = lower value; at 10 µM unless noted
[4] = survival rescue of mitochondrial mutant cells in low glucose, primary screen, MELAS cybrids, Rieske KO mouse fibroblasts, CellTiter-Glo (AID 1508586;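 active = mean z-score across replicates of 1.96 or higher in either the MELAS or the Rieske mutant cell line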;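 also: z relative to plate mean and SD of compound and empty wells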)
[5] = phospholipid biosynthesis inhibitors in animal cells, primary screen, cell-based, LOPAC library, screen 4 (AID 1347384; call rule not given here); details: phospholipid biosynthesis inhibition screen, at 10 µM
[6] = system: Hepatitis C virus NS3 helicase; assay: HCV NS3 helicase inhibitors, primary screen, biochemical, fluorescence polarization, LOPAC1280 library (AID 687035; in the data active = inhibition above about 37%); details: Purified HCV NS3 helicase, Cy5-dT15 ssDNA binding fluorescence polarization; stronger effect = higher value; concentration not given here
[7] = Cy5 fluorescence quenching or enhancement artefacts, artefact control for HCV NS3 helicase inhibitor project, biochemical, LOPAC1280 (AID 687037; call rule not given here); details: Cy5-DNA-NS3h complex fluorescence interference counterscreen
[8] = at 0.000305 µM, OCI-C5x cells, with rucaparib 10 µM, 100% = cells with rucaparib alone
[9] = at 0.000305 µM, OCI-C5x cells, without rucaparib
[10] = at 0.000305 µM, OCI-P5x cells, with rucaparib 20 µM, 100% = cells with rucaparib alone
[11] = at 0.000305 µM, OCI-P5x cells, without rucaparib
[12] = at 0.00122 µM, OCI-C5x cells, with rucaparib 10 µM, 100% = cells with rucaparib alone
[13] = at 0.00122 µM, OCI-C5x cells, without rucaparib
[14] = at 0.00122 µM, OCI-P5x cells, with rucaparib 20 µM, 100% = cells with rucaparib alone
[15] = at 0.00122 µM, OCI-P5x cells, without rucaparib
[16] = at 0.00488 µM, OCI-C5x cells, with rucaparib 10 µM, 100% = cells with rucaparib alone
[17] = at 0.00488 µM, OCI-C5x cells, without rucaparib
[18] = at 0.00488 µM, OCI-P5x cells, with rucaparib 20 µM, 100% = cells with rucaparib alone
[19] = at 0.00488 µM, OCI-P5x cells, without rucaparib
[20] = at 0.0195 µM, OCI-C5x cells, with rucaparib 10 µM, 100% = cells with rucaparib alone
[21] = at 0.0195 µM, OCI-C5x cells, without rucaparib
[22] = at 0.0195 µM, OCI-P5x cells, with rucaparib 20 µM, 100% = cells with rucaparib alone
[23] = at 0.0195 µM, OCI-P5x cells, without rucaparib
[24] = at 0.0781 µM, OCI-C5x cells, with rucaparib 10 µM, 100% = cells with rucaparib alone
[25] = at 0.0781 µM, OCI-C5x cells, without rucaparib
[26] = at 0.0781 µM, OCI-P5x cells, with rucaparib 20 µM, 100% = cells with rucaparib alone
[27] = at 0.0781 µM, OCI-P5x cells, without rucaparib
[28] = at 0.313 µM, OCI-C5x cells, with rucaparib 10 µM, 100% = cells with rucaparib alone
[29] = at 0.313 µM, OCI-C5x cells, without rucaparib
[30] = at 0.313 µM, OCI-P5x cells, with rucaparib 20 µM, 100% = cells with rucaparib alone
[31] = at 0.313 µM, OCI-P5x cells, without rucaparib
[32] = at 1.25 µM, OCI-C5x cells, with rucaparib 10 µM, 100% = cells with rucaparib alone
[33] = at 1.25 µM, OCI-C5x cells, without rucaparib
[34] = at 1.25 µM, OCI-P5x cells, with rucaparib 20 µM, 100% = cells with rucaparib alone
[35] = at 1.25 µM, OCI-P5x cells, without rucaparib
[36] = at 5 µM, OCI-C5x cells, with rucaparib 10 µM, 100% = cells with rucaparib alone
[37] = at 5 µM, OCI-C5x cells, without rucaparib
[38] = at 5 µM, OCI-P5x cells, with rucaparib 20 µM, 100% = cells with rucaparib alone
[39] = at 5 µM, OCI-P5x cells, without rucaparib

C/C(=C\c1csc(C)n1)[C@H]1C[C@@H]2O[C@@H]2CCC[C@H](C)[C@H](O)[C@@H](C)C(=O)C(C)(C)[C@H](O)CC(=O)O1
active: viability [1, 8] 72.1% | viability [1, 9] 52.1% | viability [1, 10] 73.7% | viability [1, 11] 30% | viability [1, 12] 41.4% | viability [1, 13] 28.8% | viability [1, 14] 57.4% | viability [1, 15] 15.9% | viability [1, 16] 27.2% | viability [1, 17] 23.1% | viability [1, 18] 51% | viability [1, 19] 16.8% | viability [1, 20] 29.1% | viability [1, 21] 22% | viability [1, 22] 53.1% | viability [1, 23] 17% | viability [1, 24] 29.4% | viability [1, 25] 22.1% | viability [1, 26] 57% | viability [1, 27] 17.9% | viability [1, 28] 29.6% | viability [1, 29] 24% | viability [1, 30] 46.5% | viability [1, 31] 15.9% | viability [1, 32] 25.2% | viability [1, 33] 24.3% | viability [1, 34] 46.3% | viability [1, 35] 14.6% | viability [1, 36] 52.3% | viability [1, 37] 41.6% | viability [1, 38] 43.6% | viability [1, 39] 17.3%

C#CCN(C)[C@@H](C)Cc1ccccc1
inactive: period change [2] 0.185 h | fold fluorescence [3] 5.04 [at 267 µM]

O=C1CS[C@@H](c2ccccc2Cl)c2cc(Cl)ccc2N1
inactive: fold fluorescence [3] 10.4 [at 154.2 µM]

CCN(CC)C(C)C(=O)c1ccccc1 (configuration not stated)
-0.333: z-score ([4]; Rieske KO mouse fibroblast survival, CellTiter-Glo 72 h)
inactive: z-score ([4]; MELAS cybrid survival, CellTiter-Glo 48 h, stronger effect = higher value) 0.648

C[C@@]1(CO)[C@H]2CC[C@@H]3C[C@H]4C[C@@]3(CC[C@@]4(O)CO)[C@]2(C)CC[C@@H]1O
inactive: fold fluorescence [3] 13 [at 147.7 µM]

COc1ccc(C(=O)OC2CCC3(C)C4CCC5C6(O)CC(O)C7(O)C(CN8CC(C)CCC8C7(C)O)C6(O)CC53OC24O)cc1OC (configuration not stated)
inactive: fold fluorescence [3] 11.6 [at 74.2 µM]

N#CCCN
inactive: outcome [5]

C/C1=C/C(=O)O[C@H]2C[C@H](CC[C@@H](C)/C=C\CC1)O[C@](O)([C@H]1CSC(=O)N1)C2
inactive: fold fluorescence [3] 6.99 [at 126.4 µM]

CCN1C[C@]2(COC)C(O)C[C@H](OC)[C@]34C1[C@H]([C@H](OC)[C@H]23)[C@]1(OC(C)=O)[C@H]2[C@@H](OC(=O)c3ccccc3)[C@@](O)(C[C@H]24)[C@@H](OC)[C@@H]1O (some centres not stated)
inactive: fold fluorescence [3] 4.31 [at 77.4 µM]

C[C@H]1C2Cc3ccc(O)cc3[C@@]1(C)CCN2CC1CC1
inactive: inhibition [6] 0% | fluorescence ratio (interference) [7] 1 | outcome [5]

CC(C)[C@@]12O[C@@H]1[C@@H]1O[C@]13[C@]1(O[C@@H]1C[C@@H]1C4=C(CC[C@@]13C)C(=O)OC4)[C@@H]2O
active: viability [1, 8] 33.2% | viability [1, 9] 23.2% | viability [1, 10] 11.8% | viability [1, 11] 6.41% | viability [1, 12] 19.5% | viability [1, 13] 15.4% | viability [1, 14] 12.6% | viability [1, 15] 7.08% | viability [1, 16] 8% | viability [1, 17] 7.6% | viability [1, 18] 13.9% | viability [1, 19] 8.9% | viability [1, 20] 10.1% | viability [1, 21] 8.03% | viability [1, 22] 12.6% | viability [1, 23] 8.76% | viability [1, 24] 9.57% | viability [1, 25] 9.36% | viability [1, 26] 11.1% | viability [1, 27] 9.41% | viability [1, 28] 9.16% | viability [1, 29] 10.5% | viability [1, 30] 12.1% | viability [1, 31] 8.22% | viability [1, 32] 9.48% | viability [1, 33] 10% | viability [1, 34] 9.34% | viability [1, 35] 8.5% | viability [1, 36] 9.2% | viability [1, 37] 8.72% | viability [1, 38] 10.3% | viability [1, 39] 6.87%
